Experimental data: PubChem BioAssay (NCATS)
Results filed as inconclusive are left out. The source made the active and inactive calls. Calls come from the whole dose curve; as a rule, active = well fitted inhibition curve with a large enough effect; inconclusive = small, poorly fitted or top-dose-only effect; inactive = no such curve, though single readings can be large or run the other way.

Test: BET inhibitor-based combinations targeting novel dependencies in MECOM-rearranged (r) AML: HNT-34 cell line (AID 2202234); note: nearly all actives have a fitted effect of over 35% in size;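 for viability (% of control): plate controls were vehicle wells for no effect and cell-free wells for full effect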
Settings: HNT-34 AML viability, CellTiter-Glo luminescence, 48 h; series mostly up to 46 µM; viability (% of control): at the top concentration
Excerpt: Ecotropic viral insertion site 1 (EVI1) is located on chromosome 3q26.2 as part of the MECOM (MDS and EVI1 complex) locus. Under normal hematopoiesis, EVI1 is a regulator of hematopoietic stem cell maintenance and self-renewal and EVI1 levels decrease as the cells differentiate. In approximately 5-10% of de novo acute myeloid leukemia (AML) EVI1 is aberrantly expressed, including Chromosomal inv(3)(q21;q26.2) or t(3;3)(q21;q26.2) alterations (MECOM-r) that account for about 50% of AML with EVI1 overexpression 31. AMLs with high levels of EVI1 have a poor prognosis and an overall survival time averaging between 10-14 months. EVI1 overexpression confers resistance in leukemia cells, highlighting the need to develop new targeted therapies for EVI1 overexpressing AMLs. Here, we performed an unbiased chemical drug screening by evaluating the single agent activity of a collection of 2,480 oncology-focused, approved and investigational drugs (NCATS Mechanism Interrogation Plates, MIPE v5.0) against a panel of seven AML cell lines. These included four MECOM-r cell-lines (AML-191, AML-194, UCSD-AML1 and HNT-34) and three non-MECOM-r AMLs (MV4-11, OCI-AML3 and SET-2). Exploiting the mechanistic redundancy built in the library, we identified target-level sensitivities in MECOM-r AML cells and relative activity as compared to other AML subtypes.
A collection of 2480 mechanistically annotated dugs (MIPE v5.0) was used to screen four 3q26.2 rearranged AML cell lines and three non-3q26.2 rearranged AML cell lines. This library purposely exploits redundancy by including multiple inhibitors of key onco-targets, while simultaneously encompassing mechanistic diversity, targeting more than 800 distinct mechanisms of action. Briefly, cells were seeded in 5 uL of growth media using a Multidrop Combi dispenser into 1536 well white polystyrene tissue culture treated plates (Corning) at a density of 500cells/well. For each cell-line, for each of the 2480 drugs in MIPE v5.0 library, an 11-point dose curve was generated via a 1536 pin-tool. Plates were incubated for 48 hr at standard incubator conditions, covered by a stainless steel gasketed lid to prevent evaporation. Cell viability was determined by luminescence based, Cell Titer Glo assay (Promega). In detail, 3 uL of Cell Titer Glo were added to each well and plates were incubated at room temperature for 15 min with a stainless-steel lid in place. Luminescence readings were taken using a Viewlux (PerkinElmer) with a 2 s exposure time per plate. Compound dose-response curves were normalized to DMSO and empty well controls on each plate. Quantitative drug activity data from dose-response curves was determined utilizing area Under the Curve (AUC) and Z-transformed AUC (Z-AUC, a mean-centering transformation applied to each individual cell-line screened).
Potency is the fitted concentration of half-maximal effect.

| SMILES | Potency | viability (% of control) | outcome |
| --- | --- | --- | --- |
| Nc1nccc(-c2c(-c3ccc(F)cc3)ncn2C2CCCCC2)n1 | 20.9 µM (active) | – | – |
| CN1CCN(c2ccc3nc(-c4cc(C(C)(C)C)c(OCCCC(=O)NCCCN=[N+]=[N-])c(C(C)(C)C)c4)[nH]c3c2)CC1 | 9.34 µM (active) | – | – |
| CC(C)Oc1ccc(-c2nn([C@@H](C)c3oc4ccc(F)cc4c(=O)c3-c3cccc(F)c3)c3ncnc(N)c23)cc1F | 20.9 µM (active) | – | – |
| N#Cc1cc2cc(CN3CCC(Nc4ncnc5sc(CC(F)(F)F)cc45)CC3)c(O)cc2n1Cc1cn[nH]c1 | 23.5 µM (active) | – | – |
| Nc1ncnc(Nc2ccc(OCc3ccccc3)c(Cl)c2)c1/C=N/OCCN1CCOCC1 | 23.5 µM (active) | – | – |
| COc1cc(C(C)C)c2c(c1)S(=O)(=O)N(COc1cc(=O)n3cccc(OCCN4CCCCC4)c3n1)C2=O | 20.9 µM (active) | – | – |
| O=C(O)/C(S)=C/c1ccc(I)cc1 | – | 108% (inactive) | – |
| c1ccc(CNCc2ccc(CN3CCCNCCNCCCNCC3)cc2)nc1 | – | 109% (inactive) | – |
| CNCCCOc1cc(F)c(-c2c(Cl)nc3ncnn3c2N[C@@H](C)C(F)(F)F)c(F)c1 | 0.0742 µM (active) | – | – |
| CCN(C(=O)c1ccccc1OC)c1cc2c(cc1N1CCNC[C@H]1C)n(C)c(=O)n2C | – | 101% (inactive) | – |
| COc1ccc(-c2oc3c(CC=C(C)C)c(OC4O[C@H](CO)[C@@H](O)[C@H](O)[C@H]4O)cc(O)c3c(=O)c2OC2O[C@@H](C)[C@H](O)[C@@H](O)[C@H]2O)cc1 (stereo not given in full) | – | 109% (inactive) | – |
| C[C@H]1O[C@@H](O[C@H]2[C@@H](O)C[C@H](O[C@H]3[C@@H](O)C[C@H](O[C@H]4CC[C@@]5(C)[C@H](CC[C@@H]6[C@@H]5C[C@@H](O)[C@]5(C)[C@@H](C7=CC(=O)OC7)CC[C@]65O)C4)O[C@@H]3C)O[C@@H]2C)C[C@H](O)[C@@H]1O | 0.105 µM (active) | – | – |
| COC1CCC(N2C(=O)CNc3ncc(-c4ccc(C(C)(C)O)nc4)nc32)CC1 (stereo not given) | 2.35 µM (active) | – | – |
| C=CCNC1=C2C[C@@H](C)C[C@H](OC)[C@H](O)[C@@H](C)/C=C(\C)[C@H](OC(N)=O)[C@@H](OC)/C=C\C=C(/C)C(=O)NC(=CC1=O)C2=O | 11.8 µM (active) | – | – |
| CC[C@@]1(O)C(=O)OCc2c1cc1n(c2=O)Cc2c-1nc1ccccc1c2CCNC(C)C | 0.0037 µM (active) | – | – |
| COc1cc(N2CCN(C)CC2)ccc1Nc1ncc2c(n1)N(C)c1ccccc1C(=O)N2 | 26.3 µM (active) | – | – |
| C[C@@H]1COCCN1c1cc(-c2ccnn2C)c2ccnc(-c3ccn[nH]3)c2n1 | 0.296 µM (active) | – | – |
| CN(CCOc1ccc(-c2ccc3c(c2)OCO3)cc1C(C)(C)C)CC(=O)O | – | 87.9% (inactive) | – |
| CC[C@@H](Oc1cccc(CN(CCCOc2ccc(OC)cc2)c2nc3ccccc3o2)c1)C(=O)O | – | 108% (inactive) | – |
| CC(C)(C)S(=O)(=O)c1ccc2nccc(Nc3n[nH]c4ccc(F)cc34)c2c1 | – | 84.8% (inactive) | – |

| SMILES | Potency | viability (% of control) | outcome |
| --- | --- | --- | --- |
| CC(C)(NS(=O)(=O)c1ccc2c(Cl)cnc(N=C(N)N)c2c1)C(=O)O | – | 104% (inactive) | – |
| CC(=O)O/N=C1/C(c2c(O)[nH]c3cc(Br)ccc23)=Nc2ccccc21 | 2.95 µM (active) | – | – |
| CC(=O)O/N=C1\C(=O)N(Cc2cc(Cl)ccc2Cl)c2ccc(Cl)cc21 | 2.95 µM (active) | – | – |
| Cn1ncc(NC(=O)c2nc(-c3c(F)cccc3F)sc2N)c1N1CC[C@@H](N)[C@H](F)CC1 | 2.09 µM (active) | – | – |
| OC1CCC([C@H](O)C[C@H]2c3c(F)cccc3-c3cncn32)CC1 (stereo not given in full) | – | 110% (inactive) | – |
| CCN(CC)C(=O)Cc1csc(NS(=O)(=O)c2cccc(Cl)c2C)n1 | – | 95.6% (inactive) | – |
| NS(=O)(=O)c1ccc(NC(=S)N2CCN(C/C=C/c3ccccc3)CC2)cc1 | 18.6 µM (active) | – | – |
| CCc1cc(/C(C)=N/OCc2ccc(C3CCCCC3)c(C(F)(F)F)c2)ccc1CN1CC(C(=O)O)C1 | – | 95.3% (inactive) | – |
| [2H]c1nc(C)nc([2H])c1-c1cc(NC[C@@H](C)c2cccc3c(C(=O)NC)ccnc23)ncn1 | – | – | inactive |
| CCc1c(-c2ccccc2C)nc2c(C#N)c[nH]n2c1=O | inactive | – | – |
| COc1ncc(Nc2ncc(C(C)N3CCN(S(C)(=O)=O)CC3)cc2-c2nc(C)nc(N)n2)cc1F (stereo not given) | – | 10% (inactive) | – |
| O=c1cc(O)c(Cl)c[nH]1 | – | 108% (inactive) | – |
| Cc1ccc(-c2ncc(Cl)cc2-c2ccc(S(C)(=O)=O)cc2)cn1 | – | 89.4% (inactive) | – |
| CNCCN(C)Cc1cn[nH]c1-c1ccc(OC2CC(OCCC3CCOCC3)C2)cc1 (stereo not given) | 18.6 µM (active) | – | – |
| CNCCn1c(=O)c2cc(OC)c(OC)cc2c2cnc3cc4c(cc3c21)OCO4 | 0.0121 µM (active) | – | – |
| c1ccc2c(-c3cnn4cc(-c5ccc(OCCN6CCOCC6)cc5)cnc34)ccnc2c1 | 8.11 µM (active) | – | – |
| CN(C)CC[C@H](CSc1ccccc1)Nc1ccc(S(=O)(=O)NC(=O)c2ccc(N3CCN(Cc4ccccc4-c4ccc(Cl)cc4)CC3)cc2)cc1[N+](=O)[O-] | 1.86 µM (active) | – | – |
| Cn1cc(-c2cnc3ccc4ccc(CS(=O)(=O)NCc5ccccn5)cc4c(=O)c3c2)cn1 | 23.5 µM (active) | – | – |
| CS(=O)(=O)Nc1cc2occ(NC=O)c(=O)c2cc1Oc1ccccc1 | – | 103% (inactive) | – |
| CC(=O)OCC(=O)[C@@]12OC(C)(C)O[C@@H]1C[C@H]1[C@@H]3C[C@H](F)C4=CC(=O)C=C[C@]4(C)[C@@]3(F)[C@@H](O)C[C@@]12C | – | 96% (inactive) | – |
